Screen size: about 360,000 compounds; about 3,700 (1%) were called active. Not shown: some 2% with an inconclusive outcome.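 How the source made its calls: active means normalized GFP-positive differentiation at or above the plate's own cutoff, the solvent-only control mean plus 3 SD; inconclusive means no clear call, values can overlap the other calls; inactive means the rest.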 For the sample, actives were picked, then their nearest neighbours and some compounds at random.
Assay: induction of myeloid progenitor differentiation, primary screen, cell-based, flow cytometry, MLPCN library (AID 624256);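 on GFP+ MAC1+ double positive: cells exposed to compound for four days before flow analysis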;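 on normalized GFP-positive differentiation: cells exposed to compound for four days before flow analysis; 0% = DMSO wells and 100% = fulvestrant positive control at 5 µM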
Settings: ER-HoxA9 myeloid progenitors, lysozyme-GFP differentiation, at 10 µM; GFP+ MAC1+ double positive: measured here: differentiation confirmed by MAC1 staining, stronger effect = higher value; normalized GFP-positive differentiation: stronger effect = higher value
With Cc1nccn1-c1ccc(NC(=O)[C@H]2O[C@@H](n3ccc(=O)[nH]c3=O)[C@H](O)[C@@H]2O)cc1 the GFP+ MAC1+ double positive was 1.7% and the outcome was “inactive”.
With COc1ccccc1C(=O)OCC(=O)Nc1cccc(S(=O)(=O)NC2=NCCCCC2)c1 the GFP+ MAC1+ double positive was 1.4% and the outcome was “inactive”.
With COc1ccc(Cn2c(=S)[nH]c3cc(C(=O)N4CCCCC4)ccc3c2=O)cc1 the GFP+ MAC1+ double positive was 0.2% and the outcome was “inactive”.
In the case of Cc1cc(O)ccc1-c1cc(C(=O)NCc2cc(C(F)(F)F)cc(C(F)(F)F)c2)[nH]n1, the GFP+ MAC1+ double positive is reported as 0.4% and the outcome is reported as “inactive”.
For c1ccc2c(c1)nnn2-c1ccncc1, the GFP+ MAC1+ double positive was 0.8% and the outcome was “inactive”.
In the case of CCCc1c(-c2ccccc2F)ncn1Cc1ccccc1OC, the GFP+ MAC1+ double positive is reported as 1.4% and the outcome is reported as “inactive”.
For COC(=O)c1ccc2nc(-c3ccc(F)cc3)c(Cc3ccc(C)cc3)n2c1, the GFP+ MAC1+ double positive was 0.7% and the outcome was “inactive”.
In the case of O=C(c1ccco1)N1CCN(C(=O)C2CC(c3ccc(Cl)c(Cl)c3)=NO2)CC1 (stereo unspecified), the GFP+ MAC1+ double positive is reported as 0.9% and the outcome is reported as “inactive”.
In the case of COc1ccc(-c2ccc(C(=O)NCCN3CCOCC3)c3occc23)c(C)c1, the GFP+ MAC1+ double positive is reported as 1% and the outcome is reported as “inactive”.
In the case of O=C(NCc1ccc(F)cc1F)[C@@H]1CCCN1C(=O)[C@@H]1CCCN1C(=O)c1cccc(Cl)c1, the GFP+ MAC1+ double positive is reported as 0.5% and the outcome is reported as “inactive”.
In the case of OCCC#Cc1ccc(N2C(c3ccsc3)=Cc3ccc(F)cc3C2c2c[nH]c3ccccc23)cc1 (stereo unspecified), the GFP+ MAC1+ double positive is reported as 2% and the normalized GFP-positive differentiation is reported as 16.8% (active).
In the case of CCOc1ccc(-c2noc(CCC(=O)NC3CCCC3)n2)cc1OC, the GFP+ MAC1+ double positive is reported as 0.3% and the outcome is reported as “inactive”.
For C=C1C(=O)[C@]23C[C@H]1CCC2[C@@]1(C)C(C[C@@H]3O)[C@](C)(C(=O)O)CC[C@@H]1O (stereo partly specified), the GFP+ MAC1+ double positive was 3.8% and the normalized GFP-positive differentiation was 13.1% (active).
With N#CCC(=O)NC(=O)NCC1CC1 the GFP+ MAC1+ double positive was 1.2% and the outcome was “inactive”.
For Nc1nc2ncccn2c1-c1ccccc1, the GFP+ MAC1+ double positive was 2.1% and the outcome was “inactive”.
With CN(C)CCNC(=O)/C(=C/c1cccc([N+](=O)[O-])c1)NC(=O)c1ccccc1 the GFP+ MAC1+ double positive was 0.5% and the outcome was “inactive”.
In the case of O=C(/C=C/[C@H]1O[C@@H](n2ccc(=O)[nH]c2=O)[C@H](O)[C@@H]1O)NCc1ccccn1, the GFP+ MAC1+ double positive is reported as 1.5% and the outcome is reported as “inactive”.
For Cc1cc(NC(=O)CCN2CCN(Cc3ccccc3)CC2)ccc1Br, the GFP+ MAC1+ double positive was 0.5% and the outcome was “inactive”.
With Cc1ccc(S(=O)(=O)NCC(C)NS(C)(=O)=O)cc1 (stereo unspecified) the GFP+ MAC1+ double positive was 2% and the outcome was “inactive”.
With CCOC(=O)N1CCN(C(=O)c2cc3c(-c4ccc(Cl)cc4)nn(C)c3s2)CC1 the GFP+ MAC1+ double positive was 33.3% and the normalized GFP-positive differentiation was 83.1% (active).
In the case of CCOC(=O)C1=C(CN2CCc3ccccc32)NC(=O)NC1c1cc(C)ccc1C (stereo unspecified), the GFP+ MAC1+ double positive is reported as 0.5% and the outcome is reported as “inactive”.
With CC(=O)c1c(C)[nH]c(C(=O)NCCCN2CCCC2)c1C the GFP+ MAC1+ double positive was 0.6% and the outcome was “inactive”.
With CCc1nc2c(OCC(=O)C(C)(C)C)cccn2c1N(C)C(=O)c1ccccc1F the GFP+ MAC1+ double positive was 0.3% and the outcome was “inactive”.
In the case of CCc1c(-c2ccc(F)cc2)ncn1Cc1cccc(-c2ccccc2)c1, the GFP+ MAC1+ double positive is reported as 3.4% and the outcome is reported as “inactive”.
For CN(Cc1ccccn1)Cc1nc(-c2ccc(Cl)cc2)no1, the GFP+ MAC1+ double positive was 0.5% and the normalized GFP-positive differentiation was 34.3% (active).
In the case of COC(=O)[C@]12CCCCC=C1N(CCC1=CCCCC1)C(=O)[C@H](CC(=O)N1CCSCC1)C2, the GFP+ MAC1+ double positive is reported as 0.5% and the outcome is reported as “inactive”.
In the case of CC(C)c1cccc(C(C)C)c1Nc1cn[nH]c1, the GFP+ MAC1+ double positive is reported as 0.2% and the outcome is reported as “inactive”.
For CC1(C(=O)OCC(=O)Nc2ncc(Cl)cc2Cl)CC1(Cl)Cl (stereo unspecified), the GFP+ MAC1+ double positive was 0.3% and the outcome was “inactive”.
For CC(C)OC(=O)C(C#N)c1nc2ccccc2nc1N1CCN(Cc2ccccc2)CC1 (stereo unspecified), the GFP+ MAC1+ double positive was 0.7% and the normalized GFP-positive differentiation was 12.1% (active).
For COc1ccc(S(=O)(=O)N2CCOCC2)cc1C(=O)Nc1nc2ccccc2s1, the GFP+ MAC1+ double positive was 27.7% and the normalized GFP-positive differentiation was 33.1% (active).
With Cn1cnc(S(=O)(=O)N2C[C@@H](O)COC[C@@H]3O[C@H](CC(=O)NC4CCC4)CC[C@H]32)c1 the GFP+ MAC1+ double positive was 3.2% and the outcome was “inactive”.
For N#CCCN(C(=O)COC(=O)c1ccc2c(c1)OCCO2)c1ccccc1, the GFP+ MAC1+ double positive was 0.7% and the outcome was “inactive”.
For CC1(C(=O)NCc2ccccc2)CSCC(=O)N1CCCn1ccnc1 (stereo unspecified), the GFP+ MAC1+ double positive was 4.4% and the outcome was “inactive”.
With O=C(NNc1c2ccccc2nc2ccccc12)c1cc2ccccc2cc1O the GFP+ MAC1+ double positive was 2.5% and the normalized GFP-positive differentiation was 28.5% (active).
With CC(C)(C)CC(=O)Nc1nc(C(N)Cc2ccc(C(F)(F)F)cc2)cs1 (stereo unspecified) the GFP+ MAC1+ double positive was 0.2% and the outcome was “inactive”.
With CC(=O)N1Cc2cc(C(=O)NCc3cccc(F)c3)nc(-c3cccc(C4=CCCCC4)c3)c2[C@H]1CCO the GFP+ MAC1+ double positive was 1.2% and the outcome was “inactive”.
In the case of Cc1ccc(-c2cnc(C(O)c3cccc(C)c3C)[nH]2)cc1 (stereo unspecified), the GFP+ MAC1+ double positive is reported as 0.9% and the outcome is reported as “inactive”.
For COc1ccc(N(Cc2cc3ccc(C)cc3[nH]c2=O)S(=O)(=O)c2ccccc2)cc1, the GFP+ MAC1+ double positive was 9.4% and the normalized GFP-positive differentiation was 37.5% (active).
In the case of Cc1cccnc1C(NC(=O)C1CCN(Cc2ccc(Cl)c(Cl)c2)CC1)c1ccc(Cl)cc1 (stereo unspecified), the GFP+ MAC1+ double positive is reported as 0.8% and the outcome is reported as “inactive”.
For CCOc1ccc(Cl)cc1-c1cc(C(=O)NCc2cccs2)[nH]n1, the GFP+ MAC1+ double positive was 1.7% and the outcome was “inactive”.
In the case of NNC(=O)c1ccc(COCC(F)(F)C(F)F)cc1, the GFP+ MAC1+ double positive is reported as 0.4% and the outcome is reported as “inactive”.
In the case of O=C(NCc1cccnc1)c1cc(C2CCCN(C(=O)CCCc3ccccc3)C2)on1 (stereo unspecified), the GFP+ MAC1+ double positive is reported as 0.8% and the outcome is reported as “inactive”.
With CCCOC(=O)c1[nH]c2c(c1C)C(=O)CC(c1cc(OC)c(OC)c(OC)c1)C2 (stereo unspecified) the GFP+ MAC1+ double positive was 8.6% and the normalized GFP-positive differentiation was 37% (active).
With CCOc1ccc(CCN2C(=S)N([C@@H](CC(C)C)CN3CCC[C@@H]3CN3C(=S)NC[C@@H]3Cc3ccc(O)cc3)C[C@@H]2CC(C)C)cc1 the GFP+ MAC1+ double positive was 0.7% and the outcome was “inactive”.
In the case of Cc1ccc(S(=O)(=O)N(C)c2nc3ccccc3n3c(C(C)C)nnc23)cc1, the GFP+ MAC1+ double positive is reported as 2% and the normalized GFP-positive differentiation is reported as 94.1% (active).
For CCc1c(C)sc(NC(=O)c2cccs2)c1C(N)=O, the GFP+ MAC1+ double positive was 7.9% and the normalized GFP-positive differentiation was 14.1% (active).
With CC1(C(=O)NS(=O)(=O)c2cccc(F)c2)CCN1C(=O)Cc1ccc(Cl)cc1Cl (stereo unspecified) the GFP+ MAC1+ double positive was 0.9% and the outcome was “inactive”.
In the case of O=C(O)Cc1ccc(NCc2ccccc2Cl)cc1, the GFP+ MAC1+ double positive is reported as 0.6% and the outcome is reported as “inactive”.
For COc1ccc(CN(Cc2ccc(OC)cc2)C(=O)c2cccs2)cc1, the GFP+ MAC1+ double positive was 0.3% and the outcome was “inactive”.
In the case of CCOC(=O)c1ccc(-c2ccc3ncnc(N(C)Cc4sccc4C)c3c2)o1, the GFP+ MAC1+ double positive is reported as 2% and the outcome is reported as “inactive”.
In the case of O=C(COC(=O)Cn1cnc2ccccc2c1=O)NCc1ccccc1Cl, the GFP+ MAC1+ double positive is reported as 0.9% and the outcome is reported as “inactive”.
In the case of COc1ccc(CC(N)c2csc(NC(=O)NC(c3ccccc3)c3ccccc3)n2)cc1 (stereo unspecified), the GFP+ MAC1+ double positive is reported as 1.7% and the outcome is reported as “inactive”.
With Oc1ccccc1C1=NN(c2ccccc2)C(c2ccccc2)C1 (stereo unspecified) the GFP+ MAC1+ double positive was 0.2% and the outcome was “inactive”.

From PubChem BioAssay AID624256 (NMMLSC, 2012)
